The text below walks through data of PubChem BioAssay.

The nature of experiment [1]: compounds binding Alexa647 anti-His antibody – biochemical, small-molecule microarray, 635 nm fluorescence, artefact control for SMM control protein annotation, primary screen (AID 1128).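 Also: score merges feature fluorescence with signal-to-noise for each printed compound spot.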 Conditions: higher = more signal.
The subject of experiment [2] is Human papillomavirus type 1a E7 protein (residues 1-88). In words: HPV1a E7 small-molecule binders, primary screen, biochemical, small-molecule microarray, residues 1-88, 635 nm (AID 1129). Conditions: small-molecule microarray binding, fluorescence 635 nm; higher = more signal.
The target in experiment [3] is Focal adhesion kinase 1 (Homo sapiens) (UniProt Q05397). The experiment in a line: PTK2 protein binding on printed compound slides – biochemical, small-molecule microarray, 635/667 nm fluorescence, BSA, DTT, primary screen (AID 1130).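 Also: composite of spot emission at 667 nm and signal to noise over triplicate slides.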 Conditions: 635 nm fluorescence, higher = more signal.
Experiment [4] concerns Fibrinogen (Alexa647-labelled). In words: Alexa647-fibrinogen binding to printed small molecules – biochemical, small-molecule microarray, 635/667 nm fluorescence, artefact control for SMM control-protein annotation, profiling panel (AID 1131).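 Also: z-score merges 667 nm fluorescence with per-spot signal-to-noise over triplicate slides.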 Conditions: fibrinogen-A647 binding fluorescence, higher = more signal.
In experiment [5] the target is Follistatin (Homo sapiens) (UniProt P19883). In words: FST protein binding to printed compounds – biochemical, small-molecule microarray, 635/667 nm fluorescence, primary screen (AID 1132). Conditions: 635 nm fluorescence, higher = more signal.
Experiment [6] addresses Fibroblast growth factor 2 (Homo sapiens) (UniProt P09038). The experiment in a line: basic fibroblast growth factor binding to printed compounds – biochemical, small-molecule microarray, 635/667 nm fluorescence, primary screen (AID 1133). Conditions: FGF2, fluorescence 635/667, higher = more signal.
Experiment [7] can be described thus: JC-1 mitochondrial potential readout, lung cancer cells – cell-based, A549, JC-1 fluorescence, basal, 24 h, 100 nL, profiling panel (AID 1138).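 Also: A549 lung adenocarcinoma cells under basal conditions with no added stimulus; test concentration not given here.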 Conditions: higher = more signal.
The next experiment has as its system Lefty1. The experiment in a line: Lefty1 protein binding to printed compounds – biochemical, small-molecule microarray, 635/667 nm fluorescence, primary screen (AID 1139). The conditions noted are these: fluorescence 635/667, higher = more signal.
Experiment [8] concerns wheat germ agglutinin (Triticum aestivum), Alexa647-labelled. The experiment in a line: Alexa647-WGA lectin binding to printed small molecules – biochemical, small-molecule microarray, 635/667 nm fluorescence, artefact control for SMM control-protein annotation, profiling panel (AID 1140).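 Also: score merges 667 nm feature emission with signal to noise over triplicate slides.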 Conditions: WGA-A647 binding, 635 nm fluorescence, higher = more signal.
The target of experiment [9] is Luciferin 4-monooxygenase (Photinus pyralis) (UniProt P08659). The experiment in a line: inhibition of purified Photinus pyralis luciferase – biochemical, luminescence, purified enzyme, 2006 set, primary screen (AID 1141).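 Also: cell-free assay with purified firefly luciferase at 100 ng per well in PBS; test concentration not given here.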 Conditions: purified firefly luciferase, SteadyGlo luminescence, 30 min; higher = more signal, called active from +8 up or from −8 down.
The test system of experiment [10] is Wnt5a (protein binding on small-molecule microarray). In words: small molecules binding Wnt5a protein – biophysical, small-molecule microarray, 635/667 nm fluorescence, primary screen (AID 1142).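 Also: fluorescence read at 667 nm with signal to noise per printed feature.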 Conditions: 635 nm fluorescence, higher = more signal.
The nature of experiment [11]: ATP-based viability of Huh7 replicon cells – cell-based, CellTiter-Glo luminescence, basal, 48 h, cytotoxicity control for HCV replication inhibitor project, primary screen (AID 1143).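 Also: Huh7 hepatoma cells carrying a hepatitis C replication reporter with no stimulus; test concentration not given here.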 Conditions: higher = more signal, called active from +8 up or from −8 down. In general terms: Replicon systems follow genome replication, usually without infectious particles.
Experiment [12] is described as follows: Pseudomonas biofilm growth suppression – PAO1 strain, BacTiter-Glo luminescence, LB-PBS, primary screen (AID 1144). Conditions: P. aeruginosa PAO1 biofilm, 12 h, higher = more signal.
The nature of experiment [13]: basal CRE-LacZ reporter activity in PC12 – cell-based, unstimulated, primary screen (AID 1145). The conditions noted are these: no forskolin, luminescence, 4.5 h, higher = more signal, called active from +8 up or from −8 down.
The nature of experiment [14]: forskolin-driven CRE-LacZ activity in PC12 – cell-based, CRE-LacZ reporter, forskolin-stimulated, primary screen (AID 1146).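 Also: PC12 cells with 6xCRE LacZ reporter stimulated by forskolin 10 µM; beta-galactosidase reporter signal reflecting CREB driven transcription.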 The conditions noted are these: luminescence, 4.5 h, higher = more signal, called active from +8 up or from −8 down.
Experiment [15] addresses Streptavidin (Streptomyces avidinii) (UniProt P22629). The experiment in a line: compounds binding control protein streptavidin – biophysical, small-molecule microarray, 635/667 nm fluorescence, artefact control for SMM compound annotation, primary screen (AID 1147).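 Also: signal reflects streptavidin binding to arrayed compounds as a control protein.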 The conditions noted are these: higher = more signal.
A short description of experiment [16]: probe aInhba binding on compound microarray – biochemical, small-molecule microarray, 635/667 nm fluorescence, primary screen (AID 1148).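 Also: score merges 667nm spot fluorescence with signal-to-noise for antibody binding to printed compounds.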 Conditions: higher = more signal.
Experiment [17] deals with Torsin-1A (Homo sapiens) (UniProt O14656). In words: TOR1A wild-type binding on microarray – cell lysate, small-molecule microarray, lysate, 635/667 nm, primary screen (AID 1149). The conditions noted are these: COS7 hTOR1A-WT lysate, 635 nm fluorescence, higher = more signal.
Experiment [18] shares this target. In words: torsin A mutant lysate binding on microarrays – cell lysate, small-molecule microarray, COS7 lysate, 635/667 nm fluorescence, primary screen (AID 1150).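 Also: score pools 667 nm emission and signal to noise measuring lysate protein binding.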 Conditions: COS7 hTOR1A mutant lysate, 635 nm fluorescence, higher = more signal.
Experiment [19] deals with Sonic hedgehog protein (Shh). The experiment in a line: Sonic hedgehog microarray binding compounds – biochemical, small-molecule microarray, 635/667 nm fluorescence, primary screen (AID 1151).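 Also: Shh protein binding to compounds spotted on small-molecule microarray slides; score combines spot fluorescence intensity with signal-to-noise across triplicate slides.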 Conditions: 635 nm fluorescence, higher = more signal.

Molecules are shown by their SMILES. Active and inactive are the calls of the source. Unless noted, no rule for the calls is given here.

Chain of Luciferin 4-monooxygenase (Photinus pyralis) (P08659 whole entry, looked up): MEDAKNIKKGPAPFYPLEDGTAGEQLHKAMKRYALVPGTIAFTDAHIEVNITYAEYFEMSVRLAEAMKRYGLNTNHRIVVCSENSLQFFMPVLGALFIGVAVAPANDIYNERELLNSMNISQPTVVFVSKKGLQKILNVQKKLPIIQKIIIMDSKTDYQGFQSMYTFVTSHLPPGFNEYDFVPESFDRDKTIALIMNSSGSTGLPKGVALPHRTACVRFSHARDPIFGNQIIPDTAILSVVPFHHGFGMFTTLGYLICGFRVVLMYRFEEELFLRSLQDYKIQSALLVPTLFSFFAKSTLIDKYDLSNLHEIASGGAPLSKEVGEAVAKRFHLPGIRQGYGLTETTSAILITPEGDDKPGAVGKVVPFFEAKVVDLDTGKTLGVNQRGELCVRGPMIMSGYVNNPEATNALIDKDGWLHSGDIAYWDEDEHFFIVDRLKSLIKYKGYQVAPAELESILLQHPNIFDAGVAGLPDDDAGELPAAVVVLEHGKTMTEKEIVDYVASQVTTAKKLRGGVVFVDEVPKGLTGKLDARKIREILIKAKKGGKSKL
Chain of Focal adhesion kinase 1 (Homo sapiens) (Q05397 whole entry, looked up): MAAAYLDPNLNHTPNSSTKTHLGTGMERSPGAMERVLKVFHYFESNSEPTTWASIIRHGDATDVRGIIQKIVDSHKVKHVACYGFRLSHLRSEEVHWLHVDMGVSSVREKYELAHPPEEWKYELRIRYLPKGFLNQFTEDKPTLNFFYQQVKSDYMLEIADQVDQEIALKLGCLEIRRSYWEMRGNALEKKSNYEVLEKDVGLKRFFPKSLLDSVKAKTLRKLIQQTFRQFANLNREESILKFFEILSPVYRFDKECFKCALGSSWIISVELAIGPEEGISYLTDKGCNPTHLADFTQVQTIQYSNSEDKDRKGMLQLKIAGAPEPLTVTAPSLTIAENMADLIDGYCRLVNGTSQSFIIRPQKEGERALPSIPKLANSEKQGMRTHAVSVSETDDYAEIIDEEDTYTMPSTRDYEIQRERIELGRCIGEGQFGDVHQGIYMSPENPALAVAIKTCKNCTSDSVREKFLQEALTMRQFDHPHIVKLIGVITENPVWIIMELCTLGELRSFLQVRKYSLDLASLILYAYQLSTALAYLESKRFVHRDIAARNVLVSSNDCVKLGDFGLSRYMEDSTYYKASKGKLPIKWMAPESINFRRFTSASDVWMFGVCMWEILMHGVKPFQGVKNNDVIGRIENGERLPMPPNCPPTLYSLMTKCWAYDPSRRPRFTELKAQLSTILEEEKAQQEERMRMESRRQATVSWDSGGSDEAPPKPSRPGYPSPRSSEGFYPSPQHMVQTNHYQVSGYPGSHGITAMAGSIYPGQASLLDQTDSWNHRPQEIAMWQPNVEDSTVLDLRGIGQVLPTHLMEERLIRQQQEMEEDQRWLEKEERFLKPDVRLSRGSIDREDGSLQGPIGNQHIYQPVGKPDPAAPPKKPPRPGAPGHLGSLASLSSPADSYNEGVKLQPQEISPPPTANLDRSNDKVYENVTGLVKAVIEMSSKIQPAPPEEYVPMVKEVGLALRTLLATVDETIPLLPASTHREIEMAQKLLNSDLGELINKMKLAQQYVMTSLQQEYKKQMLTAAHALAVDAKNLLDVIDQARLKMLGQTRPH
Chain of Follistatin (Homo sapiens) (P19883 whole entry, looked up): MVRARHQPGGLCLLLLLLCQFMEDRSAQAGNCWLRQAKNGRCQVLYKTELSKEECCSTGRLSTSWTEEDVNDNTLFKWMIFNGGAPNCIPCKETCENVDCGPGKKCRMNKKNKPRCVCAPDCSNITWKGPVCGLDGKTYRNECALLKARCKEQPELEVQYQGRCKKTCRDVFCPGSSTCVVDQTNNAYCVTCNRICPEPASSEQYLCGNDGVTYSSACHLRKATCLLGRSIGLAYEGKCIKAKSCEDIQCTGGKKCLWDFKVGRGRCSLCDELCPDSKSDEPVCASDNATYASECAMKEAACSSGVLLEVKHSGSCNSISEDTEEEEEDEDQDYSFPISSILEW
Chain of Fibroblast growth factor 2 (Homo sapiens) (P09038 whole entry, looked up): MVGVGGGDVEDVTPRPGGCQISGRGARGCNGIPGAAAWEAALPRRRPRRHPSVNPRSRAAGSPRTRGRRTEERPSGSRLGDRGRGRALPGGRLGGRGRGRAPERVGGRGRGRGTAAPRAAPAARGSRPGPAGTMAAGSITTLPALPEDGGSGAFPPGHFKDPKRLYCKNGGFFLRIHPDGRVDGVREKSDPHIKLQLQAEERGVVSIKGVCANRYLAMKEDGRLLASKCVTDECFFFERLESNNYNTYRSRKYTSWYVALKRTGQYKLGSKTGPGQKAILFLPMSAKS
Chain of Streptavidin (Streptomyces avidinii) (P22629 whole entry, looked up): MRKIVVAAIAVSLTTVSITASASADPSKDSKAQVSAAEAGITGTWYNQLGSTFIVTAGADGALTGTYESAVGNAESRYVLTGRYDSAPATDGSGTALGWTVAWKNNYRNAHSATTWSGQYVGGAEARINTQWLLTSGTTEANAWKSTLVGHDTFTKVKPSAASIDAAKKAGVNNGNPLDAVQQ
Chain of Torsin-1A (Homo sapiens) (O14656 whole entry, looked up): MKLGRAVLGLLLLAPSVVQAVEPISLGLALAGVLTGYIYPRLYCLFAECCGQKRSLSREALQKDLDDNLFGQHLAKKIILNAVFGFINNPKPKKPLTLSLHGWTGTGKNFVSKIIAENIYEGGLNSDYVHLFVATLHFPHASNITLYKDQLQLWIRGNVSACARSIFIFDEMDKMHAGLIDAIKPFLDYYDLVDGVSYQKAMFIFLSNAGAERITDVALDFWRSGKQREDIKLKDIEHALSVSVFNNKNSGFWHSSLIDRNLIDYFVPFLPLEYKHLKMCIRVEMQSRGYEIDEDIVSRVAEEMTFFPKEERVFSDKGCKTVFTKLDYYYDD

`CO[C@H]1O[C@H](CO)[C@@H](OC(=O)Nc2ccc(C(F)(F)F)cc2)[C@H](OC(=O)Nc2ccc3c(c2)OCO3)[C@@H]1OC(=O)Nc1ccc2c(c1)OCO2`: the composite z-score amounted to 2.18 in experiment [1]; 1.22 in [2]; 1.43 in [3]; 0.607 in experiment [4]; 1.17 in experiment [5]; 0.397 in [6]. The composite z-score in the experiment on Lefty1 was 0.537; in experiment [8], 0.729; in experiment [10], 0.246; in [15], 0.273; in experiment [16], -0.157; in the experiment with Torsin-1A (Homo sapiens) [17], 1.81. In addition, the composite z-score with Torsin-1A (Homo sapiens) [18] was 1.23; in experiment [19], 0.57. In addition, the z-score was -0.656 in experiment [7]; -17.3 (active) in experiment [9]; -4.31 (inactive) in [11]; 0.999 (inactive) in [12]; 0.652 (inactive) in experiment [13]; -1.93 (inactive) in [14].

As to `CC(C)C[C@@H]1NC(=O)[C@H](C(C)C)NC(=O)[C@@]23C(=O)N[C@@H](Cc4ccccc4)C2[C@H](C)[C@@]2(C)O[C@H]2C3/C=C/CC/C=C/CNC1=O` (stereo not given in full), the composite z-score in experiment [1] is 0.65; in [2] it was 0.466; in experiment [3] it was 0.262; in experiment [4] it was 0.972; in experiment [5], 1.29; in [6], 1.53. For the same molecule, the composite z-score in the experiment on Lefty1 was determined as 1.15; in experiment [8], 0.229; in experiment [10], 0.513; in experiment [15], 0.186; in experiment [16], 0.399; in the experiment with Torsin-1A (Homo sapiens) [17] it was 0.356. In addition, the composite z-score in the experiment with Torsin-1A (Homo sapiens) [18] amounted to 0.0386; in [19], 1.71. Moreover, the z-score is 0.276 in experiment [7]; -0.219 (inactive) in experiment [9]; -3.05 (inactive) in [11]; -1.07 (inactive) in [12]; -0.319 (inactive) in experiment [13]; -1.23 (inactive) in [14].

Take `CO[C@H]1O[C@H](CO)[C@@H](OC(=O)Nc2cccc(F)c2)[C@H](OC(=O)Nc2ccccc2)[C@@H]1OC(=O)Nc1ccccc1`: the composite z-score in experiment [1] came out at 1.16; in [2], 1.22; in experiment [3] it was 0.919; in [4], 0.973; in experiment [5], 0.518; in experiment [6], 0.843. The composite z-score was -0.105 in the experiment with Lefty1; 1.27 in experiment [8]; 0.343 in [10]; 0.255 in experiment [15]; 0.289 in experiment [16]; 0.434 in the experiment with Torsin-1A (Homo sapiens) [17]. The composite z-score with Torsin-1A (Homo sapiens) [18] is 0.505; in experiment [19], 1.17. For the same molecule, the z-score in experiment [7] was 0.0874; in experiment [9], 0.0107 (inactive); in experiment [11], -5.79 (inactive); in experiment [12] it was -0.125 (inactive); in experiment [13] it was -0.459 (inactive); in [14], -0.74 (inactive).

Regarding `CCCC[C@@H]1C[C@H]1[C@@H](NC(=O)C(C)(C)C)c1ccc(C(F)(F)F)cc1`, the composite z-score is 1.73 in experiment [1]; 0.779 in [2]; 0.702 in experiment [3]; -0.27 in experiment [4]; -1.57 in [5]; -1.4 in experiment [6]. The composite z-score was -0.722 in the experiment with Lefty1; -0.372 in experiment [8]; -0.96 in experiment [10]; 0.0267 in [15]; -0.0405 in [16]; -0.49 in the experiment with Torsin-1A (Homo sapiens) [17]. In addition, the values for the composite z-score (in the experiment with Torsin-1A (Homo sapiens) [18]; in experiment [19]) were -0.869 and -1.7, respectively. In addition, the z-score was -1.08 in experiment [7]; -3.32 (inactive) in experiment [9]; -4.27 (inactive) in experiment [11]; 0.0317 (inactive) in experiment [12]; 0.201 (inactive) in experiment [13]; 1.44 (inactive) in experiment [14].

`C=CCNC(=O)[C@H]1[C@@H]2C(=O)O[C@@H](c3ccccc3)[C@@H](c3ccccc3)N2[C@@H](c2ccccc2OCCO)[C@]12C(=O)Nc1ccc(C#CCCO)cc12`: the composite z-score is 1.12 in experiment [1]; -0.231 in experiment [2]; 0.191 in experiment [3]; -0.205 in experiment [4]; 0.0804 in experiment [5]; 2.05 in experiment [6]. In addition, the composite z-score in the experiment on Lefty1 is -0.376; in experiment [8] it was -0.0387; in experiment [10] it was 0.805; in experiment [15], -0.378; in experiment [16], -0.0944; in the experiment with Torsin-1A (Homo sapiens) [17], -0.897. The composite z-score in the experiment with Torsin-1A (Homo sapiens) [18] was -0.202; in experiment [19] it was -0.322. Also, the z-score in experiment [7] is 0.582; in [9] it was -0.412 (inactive); in experiment [11], -3.21 (inactive); in experiment [12], 0.481 (inactive); in experiment [13], -0.141 (inactive); in [14] it was 4.71 (inactive).
